About 800 (1.6%) of roughly 50,000 compounds showed an effect of 50% or more. The entries come from a sample that favours strong results as a whole.

The target of the assay is Bcl-2-like protein 10 (Homo sapiens) (UniProt Q9HD36). Briefly: Phenotype converters, Bcl-B/TR3 peptide binding displacement, primary biochemical FP (AID 1240).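 Also: 0% = Bcl-B with tracer peptide and DMSO and 100% = tracer peptide lacking Bcl-B.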 As to conditions: GST-Bcl-B / FITC-TR3 peptide fluorescence polarization; stronger effect = higher value; compound at 3.75 mg/L. A general note: In fluorescence polarisation assays a small probe gives low polarisation when free and higher when bound to something large.
Chain of Bcl-2-like protein 10 (Homo sapiens) (Q9HD36 whole entry, looked up): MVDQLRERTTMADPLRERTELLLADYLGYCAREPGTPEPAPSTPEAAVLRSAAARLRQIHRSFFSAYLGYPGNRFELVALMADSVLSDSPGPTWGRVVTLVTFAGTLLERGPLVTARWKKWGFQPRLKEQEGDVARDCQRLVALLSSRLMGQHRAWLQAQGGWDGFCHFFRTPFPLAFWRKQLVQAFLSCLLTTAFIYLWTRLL
As to `COc1ccc(CCN2C(=O)C3C4c5ccccc5C(C)(c5ccccc54)C3C2=O)cc1OC` (configuration not stated), the displacement is -1.3%.

Consider `CN(C)CCCNC(=O)/C=C/c1ccc(C(C)(C)C)cc1`, for which the displacement was 6.4%.

Consider `Cc1cc(-n2cc(C=O)c(-c3ccccc3)n2)nc2ccccc12`, for which the displacement amounted to 75.4%.

With `Cc1ccccc1OCCn1cc(C=C2C(=O)NC(=S)NC2=O)c2ccccc21`, the displacement was 6.1%.

Take `Cc1ccc(Sc2ccc(/C=c3\sc4nc5ccccc5n4c3=O)o2)cc1`: the displacement was found to be 86.8%.

Take `CC(=O)C(C(C)=O)c1cc(NS(=O)(=O)c2ccc(C)cc2)c2ccccc2c1O`: the displacement came out at 3.6%.

For the compound `O=C(COc1ccc([N+](=O)[O-])cc1)Nc1cc(-c2nc3ccccc3s2)ccc1Cl`, the displacement was 9%.

Turning to `COc1ccccc1CC1S/C(=N\N=C\c2cccc([N+](=O)[O-])c2)NC1=O` (configuration not stated), the displacement was 12.9%.

As to `COc1ccc(OC)c(/C=c2\sc3nc4c(Br)c(C)c(C)cc4n3c2=O)c1`, the displacement turned out to be 19.8%.

With `Cc1cc(/C=C2/NC(=O)NC2=O)c(C)n1-c1ccc(N2CCOCC2)cc1`, the displacement stood at -5.1%.

As to `Cc1ccc(C(=O)O)cc1N1C(=O)c2ccccc2C1=O`, the displacement is 7%.

For the compound `CC(=O)NC(NC(C)=O)c1ccc(F)cc1`, the displacement was -2.4%.

As to `COc1ccc(CCN=CC2=C(O)CC(c3ccccc3)CC2=O)cc1OC` (configuration not stated), the displacement is 1.2%.

Consider `O=C1OC(c2ccccc2F)=N/C1=C\c1ccc(Br)cc1`, for which the displacement is 9%.

As to `Cc1cccc(-c2cc(NC(=O)c3ccc(Br)cc3)n[nH]2)c1`, the displacement is 9.4%.

Take `CN1C(=O)/C(=C\c2cn(CCOc3ccc(Br)cc3)c3ccccc23)SC1=S`: the displacement was 3.5%.

For the compound `Cc1ccc(-c2ccccc2)n1-c1cccc(C(=O)O)c1`, the displacement turned out to be 1.2%.

For `CC1(C)c2ccccc2N(CCO)C12C=Cc1cc(Br)ccc1O2` (configuration not stated), the displacement turned out to be 7.8%.

On to `CCOc1cccc(NC(=O)/C(C#N)=C/c2cn(CC(=O)Nc3ccccc3)c3ccccc23)c1`, for which the displacement was determined as 104%.

Consider `CCOC(=O)C1=C(C)N=c2s/c(=C\c3ccc(OC)cc3)c(=O)n2C1c1ccc(OC)cc1` (configuration not stated), for which the displacement turned out to be -5.7%.

As for `Cc1cc(C=C2C(=O)c3ccccc3C2=O)c(C)n1-c1cccnc1`, the displacement stood at -15.5%.

Turning to `Cc1cccc(-n2c(CCN3C(=O)c4ccccc4C3=O)nc3ccccc3c2=O)n1`, the displacement turned out to be -0.9%.

On to `Cc1cc(C)cc(N2C(=O)NC(=O)/C(=C\c3ccc(Cl)cc3)C2=O)c1`, for which the displacement was 16.4%.

Turning to `CCOc1cc(/C=C2\C(=O)NC(=O)N(c3cc(C)cc(C)c3)C2=O)cc(Cl)c1O`, the displacement is 11.4%.

For the compound `O=C1C(=C/C=C/c2ccccc2)C(=O)c2ccccc21`, the displacement was 75%.

With `CCOc1ccc(C(=O)Nc2ccc3oc(-c4ccncc4)nc3c2)cc1Cl`, the displacement is -9.5%.

`CCOC(=O)C1=C(C)N=c2s/c(=C/c3ccc(C)cc3)c(=O)n2C1c1ccccc1` (configuration not stated): the displacement was 2.5%.

With `CCOC(=O)C1=C(N)OC2=C(C(=O)CCC2)C1c1ccc(Cl)cc1Cl` (configuration not stated), the displacement turned out to be -2.9%.

For the compound `O=C(COc1ccc(Cl)cc1)Nc1ccc2oc(-c3ccccc3)nc2c1`, the displacement was -6.4%.

As for `COc1cc(NC(=O)c2ccc(-c3ccc(Br)cc3)o2)ccc1NC(=O)c1ccco1`, the displacement was determined as 158%.

Consider `O=c1c2c(nc3cc(-c4ccc(Br)cc4)[nH]n13)CCS2`, for which the displacement is -9.1%.

Turning to `CCOc1cc(/C=C2/SC(=S)N(CC)C2=O)cc(Br)c1OCCOc1cccc(OC)c1`, the displacement was 92.3%.

Turning to `Cc1ccc(C(=O)/C=C2\C(=O)Nc3ccccc32)cc1`, the displacement is 6.7%.

For the compound `COc1ccc(COC(=O)C2=C(C)NC3=C(C(=O)CCC3)C2c2cccc3ccccc23)cc1` (configuration not stated), the displacement was determined as 10.9%.

On to `CCN(CC)Cc1c(O)ccc2c(-c3ccccc3)cc(=O)oc12`, for which the displacement came to -8.3%.

As for `COc1cccc(N2C(=O)C(=O)/C(=C(\O)c3ccccc3)C2c2ccc([N+](=O)[O-])cc2)c1` (configuration not stated), the displacement worked out at 4.1%.

On to `CCc1ccc(OCC(=O)Nc2ccc(-c3nc4ccccc4o3)c(O)c2)cc1`, for which the displacement came out at 0.8%.

`O=C(Cn1cc(/C=C2/C(=O)NC(=S)N(c3ccccc3)C2=O)c2ccccc21)Nc1ccccc1`: the displacement came out at 143%.

As for `O=C(Nc1ccc2oc(-c3ccc(Cl)cc3Cl)nc2c1)c1ccc2c(c1)OCCO2`, the displacement was 2.1%.

On to `Cc1cccc(NC(=O)c2c(NC(=O)C(C)(C)C)sc3c2CCC3)c1`, for which the displacement was -2.3%.

Consider `O=C1NC(=S)N/C1=C/c1ccc(Oc2ccc(C(F)(F)F)cc2[N+](=O)[O-])c(Cl)c1`, for which the displacement came to 88.3%.

For `COc1cc(C2OCC3(CO)C(C)C=C(C)C2C3C)ccc1O` (configuration not stated), the displacement worked out at 16.4%.

Consider `COc1ccccc1C(=O)Nc1nnc(C(C)(C)C)s1`, for which the displacement was -11.4%.

With `CC(C)(C)c1cc(C2=C(Cl)C(=O)c3ccccc3C2=O)cc(C(C)(C)C)c1O`, the displacement is 6.9%.

Regarding `O=C(O)CCCN1C(=O)/C(=C/c2cccc(Br)c2)SC1=S`, the displacement is 91.2%.

For the compound `O=C1C(=O)N(c2nncs2)C(c2cccc(Br)c2)/C1=C(\O)c1ccc(F)cc1` (configuration not stated), the displacement is 16.6%.

In the case of `CCCC(=O)Nc1ccc(-c2nc3cc(C)c(C)cc3o2)c(O)c1`, the displacement amounted to 96.8%.

Turning to `Cc1ccc(N2NC(=O)/C(=C/C=C/c3ccccc3)C2=O)cc1C`, the displacement was determined as 8.4%.

Regarding `CCN(CC)CCN1C(=O)C(O)=C(C(=O)/C=C/c2ccccc2)C1c1ccc(Br)cc1` (configuration not stated), the displacement was 11.4%.

Turning to `O=C1CS/C(=N/N=C/c2ccc(-c3ccc(Cl)cc3)o2)N1`, the displacement stood at -6.7%.

Turning to `C=C(C)C1CC=C(C)/C(=N/NC(=O)c2cccc(C)c2)C1` (configuration not stated), the displacement was 14.9%.

For `COc1ccc(-c2nc(-c3cc(OC)c(OC)c(OC)c3)no2)cc1OC`, the displacement is -5.7%.

In the case of `CC(=O)c1ccc(NC(=O)c2ccc(-c3ccc(Cl)cc3Cl)o2)cc1`, the displacement is -1.3%.

Turning to `CC(C)(C)NC(=O)c1cc2nc(-c3ccccc3)cc(C(F)(F)F)n2n1`, the displacement turned out to be 13%.

Consider `CCOc1ccc(/C=C/C(=O)c2ccc(F)cc2)cc1`, for which the displacement amounted to -0.4%.

Consider `CC(C)c1ccc(N2C(=O)NC(=O)/C(=C/c3cn(C)c4ccccc34)C2=O)cc1`, for which the displacement came to 145%.

As to `O=C(/C=C/c1ccc(Cl)cc1)Nc1ccc(-c2nc3ccccc3o2)c(O)c1`, the displacement amounted to -0.3%.

Source of the values: PubChem BioAssay AID1240 (Sanford-Burnham Center for Chemical Genomics, 2008).
